Data on 40 compounds can be found in PubChem BioAssay (Tox21).

Each structure is given as a SMILES string. Results filed as inconclusive are left out. Activity calls are given as the source filed them. Calls come from the whole dose curve.
% is set by controls: 0 for no effect and ±100 for the full control effect.

The assay is described as follows: qHTS assay to identify small molecule agonists of H2AX - cell viability counter screen (AID 1224847). Note: top concentration of the series differs between compounds; nearly all actives have a fitted effect of over 30% in size. The note with it: CHO-K1 viability, CellTiter-Glo luminescence, 3 h; series mostly up to 154 µM. The text has this: National Center for Advancing Translational Sciences [NCATS]
NIH Chemical Genomics Center [NCGC]
U.S. Environmental Protection Agency [EPA]
National Institutes of Environmental Health Sciences [NIEHS]
National Toxicology Program [NTP]
U.S. Food and Drug Administration [FDA]
HTRF phospho-H2AX (Ser139) assay (Cisbio Bioassays, US) enables the quantitative detection of the histone variant H2AX when phosphorylated on serine 139. When double-stranded DNA breaks, either by ionizing radiation or endogenous physiological processes, H2AX becomes phosphorylated at Ser139. This phospho-Ser139 serves as a sensitive biomarker for the detection of such breaks, localizing the site of DNA repair. So, HTRF phospho-H2AX Ser139 is a pertinent assay to study genome stability, the cell cycle, DNA repair, and it serves as a biomarker for cancer, and to understand aging. Wild type CHO-K1 cells were used to identify the inducers of Phospho-H2AX Ser 139 from the Tox21 compound collections. Also cytotoxicity of the Tox21 10K compound library against the CHO-K1 cell line was tested by measuring the cell viability using CellTiter-Glo assay (Promega, Madison, WI).
Tox21 Assay Protocol Summary:
The CHO-K1 cells suspended in culture medium containing 10% FBS were dispensed at 1000 cells/ 3 ul/well in 1536-well white wall/solid bottom plates (Greiner Bio-One North America, NC) using a Multidrop Combi (Thermo Fisher Scientific Inc., Waltham, MA). After the assay plates were incubated at 37C overnight, 23 nl of compounds at 15 concentrations (from 5-48 columns) or positive control (from 1 to 4 columns) were transferred to the assay plates using a Pintool station (Wako, San Diego, CA) into each well resulting in a final DMSO concentration of 0.76%. After 3hr incubation at 37C, 3 uL/well CellTiter-Glo luminescent cell viability reagent (Promega Corporation, Madison, WI) was added using a Flying Reagent Dispenser (FRD) (Aurora Discovery, CA). After incubation at room temperature for 30 min, the luminescence intensity was read using a ViewLux plate reader (PerkinElmer, Waltham, MA).
Background: In qHTS, concentration-response curves come from the screen itself.
For `N#Cc1cscn1`, the compound was classed as inactive.

Turning to `C=CC/C=C/C`, the result was inactive.

With `C/C=C(\C)C(C)=O`, the compound was classed as inactive.

For the compound `COC(=O)/C=C\C(=O)O`, the outcome was inactive.

For the compound `COC(=O)c1cccc(Cl)c1`, the compound was called inactive.

Turning to `CC1(C)O[C@H]2CC(=O)OC[C@]23[C@H]2CC[C@@]4(C)[C@H](c5ccoc5)OC(=O)[C@H]5O[C@]54[C@]2(C)C(=O)C[C@@H]13`, the outcome was inactive.

`CCCCCC/C=C/C(=O)OC`: the compound was called inactive.

For `c1ccc(B(c2ccccc2)c2ccccc2)cc1`, the compound was classed as inactive.

For `C=CCCCCCCCCC(=O)OCCCC`, the compound was called inactive.

Turning to `CCOc1ccccc1OCC1CNCCO1` (stereo not given), the result was inactive.

Consider `CC(O)COC(C)(C)C` (stereo not given), for which the compound was classed as inactive.

`OCC(O)CN1CCN(c2ccccc2)CC1` (stereo not given): the result was inactive.

`COc1ccc2c(c1)c1c3n2CCN(C)C3=NCC1`: the compound was classed as inactive.

Regarding `CN1CCOC(c2ccccc2)c2ccccc2C1` (stereo not given), the result was inactive.

Take `CO/N=C(/C(=O)N[C@@H]1C(=O)N2C(C(=O)[O-])=C(C[n+]3ccn4ncccc43)CS[C@H]12)c1nsc(N)n1`: the result was inactive.

Turning to `CC1(C)Cc2cccc(N)c2O1`, the result was inactive.

Turning to `CC1(C)[C@H]2CC[C@](C)(C2)[C@H]1O`, the outcome was inactive.

For the compound `CC(=O)O[C@@H]1CC2CCC1(C)C2(C)C` (stereo not given in full), the compound was classed as inactive.

As to `CCCCOCC(C)O` (stereo not given), the outcome was inactive.

As to `CC(S)C(C)S` (stereo not given), the outcome was inactive.

Turning to `CCNC(=O)NCc1cccc(Cl)c1`, the call was inactive.

Regarding `O=C(Cl)c1ccccc1[N+](=O)[O-]`, the outcome was inactive.

As for `CC(C)[C@H]1CC[C@H](C)C[C@@H]1O`, the call was inactive.

Turning to `CC1=C(O)C(=O)C(C)O1` (stereo not given), the result was inactive.

For `CCC(C)C(=O)OCCc1ccccc1` (stereo not given), the compound was classed as inactive.

For the compound `CN(C)CC/C=C1/c2ccccc2COc2ccc(CC(=O)O)cc21`, the result was inactive.

With `C=CC(=O)CCCCC`, the compound was called inactive.

For `C=CCCCC`, the outcome was inactive.

For the compound `CCCCCc1cccc(=O)o1`, the call was inactive.

Regarding `CC(=O)OC(C)=O`, the outcome was inactive.

As for `CC1(C)CC(OC(=O)CCCCCCCCC(=O)OC2CC(C)(C)NC(C)(C)C2)CC(C)(C)N1`, the activity change, negative = cytotoxicity is -4.19% [at 31.6 µM] (inactive).

Consider `CC(C)CO`, for which the compound was called inactive.

Regarding `O=C1c2ccccc2C(=O)c2cc(Cl)ccc21`, the activity change, negative = cytotoxicity is 4.41% [at 14 µM] (inactive).

With `CC(C)(CO)C(O)C(=O)NCCCO` (stereo not given), the result was inactive.

In the case of `Cc1cc(C)c(C(=O)O)c(C)c1`, the outcome was inactive.

For `Cc1c(C(=O)c2c[nH]n(C)c2=O)ccc(S(C)(=O)=O)c1C1=NOCC1`, the compound was called inactive.

Consider `C=CC(=O)OCC1CCCO1` (stereo not given), for which the compound was called inactive.

Consider `Cc1ccc(C(C)NC(=O)[C@@H](NC(=O)OC(C)C)C(C)C)cc1` (stereo not given in full), for which the result was inactive.

`C=C(C)[C@@H]1CC=C(C)CC1`: the result was inactive.

For `O=[N+]([O-])c1c(Cl)cc(Cl)cc1Cl`, the call was inactive.
